40 sequences from the supplement of paper PMC6555819 can be followed below.

For this assay, the system named is VDR:RXRa (NR concentration 270 nM, RXRa partner concentration 90 nM). Kind of assay: PBM binding z-score (relative to random genomic background probes); higher = stronger binding; sequences stand for … in GC…GCGATTGACAGCGTAGAATGAAGG
Here is the method: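 Protein-binding microarray (Agilent 4x180K custom design, double-stranded 60-nt probes: 5' GC cap, 34-nt variable region, 24-nt constant primer region; full probe sequence given). Purified or IVT nuclear receptor:RXRα heterodimers (3:1 NR:RXRα, mostly 270:90 nM) or homodimers were incubated for 1 h in PBS with 2% milk and no ligand, then detected with Alexa488 antibodies. Fluorescence from o1-orientation probes (~5 replicates averaged) was converted to z-scores against 500 random hg19 background probes. Variable regions are seed direct-repeat (DR0–DR5) sites, all their single-nucleotide variants and half-site ablations.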
CGAACTAGGTCATTGATAGGACAGTGAATAGTAA displayed a PBM binding z-score of 2.27.

On to ATCTCTAGGTAACAAGTTCAGTAAAAGAGAGGAC, for which the PBM binding z-score turned out to be 1.96. TCTAGCATGCCAGAGGGTCACTCAAGAGGTACGG: the PBM binding z-score stood at 1.46.

Consider CCAGACAGGTGAAAGGTGACTCAGTCTGGTACGC, for which the PBM binding z-score was 1.3. For TGTCAAAGTACAAAGGTAACGTAAGTATCCACAC, the PBM binding z-score turned out to be 0.725.

In the case of GGAACGAGGGCAAAGTTGATAGGATCTGTCGACG, the PBM binding z-score amounted to 1.37. CAAACTAGGTCAACGGAAGGTCAAAGTCCGCATG returned a PBM binding z-score of 5.56.

As for CTCGAAAGGTCGGTTGAGGTGAGTATTCGGATAA, the PBM binding z-score came out at 2.16. The sequence AGTATTAGTTGAGACGAGGGCAACCGATAGGTTG gave a PBM binding z-score of 0.873.

TCTTGTAGAACAAGCAGGTTAAGAAAGCCTGAGT gave a PBM binding z-score of 0.279.

Sequence CCCTACGGGTCACTCCAGGTTATAGCATCGGAGT returned a PBM binding z-score of 4.12. Take ATCTCTAGGTAATACTCAGTTCAGTGAAGAACGC: the PBM binding z-score was 1.55. As for TCTAGTTGGTCACGGAGGTCACACAGGACGGGTA, the PBM binding z-score was found to be 5.94.

The sequence TCTCGGAGGAGACGAAAGGTCAGAGCTCGACATC had a PBM binding z-score of 1.87.

The sequence CCTTACGGGTCACGAGGTTATAACACGACGAGCG gave a PBM binding z-score of 5.28. For ATCGAAAGGTCGTGAGCTGAGTATACAGAAAGGC, the PBM binding z-score was determined as 2.95. As for TGAATGATGTTAAAGATCAGGGAACGTGGCGTCG, the figure is -0.0975; as for TCTTGTATATCAAAGGTTAAGAAAGCCGAAGCCT, 1.91. As for ATCTCTAGGTACCCAAGTTCAGTGAATGCCGAAC, the figure is 2.1. With ATCTCTAGGCAACAAGTTCAGTGAAAGAGAGGAC, the PBM binding z-score is 1.82. Sequence CATACAGGGTTAGCTAGGCCAGAGTAGGGACGGC returned a PBM binding z-score of 0.398.

CCAGACAGGTGAGAAGGTAACGCAGCCTCGATTA had a PBM binding z-score of -0.101. CCTACTGGGCCAAAAAGGTCTTTGATGCCGATAA: the PBM binding z-score is -0.154.

Sequence CCTACTGGGCCAAAAAGGTGATTGATGCCGATAA showed a PBM binding z-score of -0.0906. Turning to GCTATTAGTTGAAAGGGCATCCGAATGATTCTCG, the PBM binding z-score came out at 0.499. On to ATCTCTAGGTAACCAAGTCCAGTGAATGCCGAAC, for which the PBM binding z-score worked out at 0.999.

TAGCCTAGGTCATGAGGGCCAGTATAGTGTCGGC registered a PBM binding z-score of 3.51. In turn, CCTAGCAGGCCAGGGTAACTCAAGCATTTCGCTT came in with a PBM binding z-score of -0.743. ATAAGTAGGTTATCGGGTCATTCAGTTTGCGCAT: the PBM binding z-score came to 5.16.

With CCTATTAGTTGACCATAAGGGCAACAGAAGCTCG, the PBM binding z-score is 0.519. Under CCTAGTTGGTCAGGAGGTCAAACACCGGATATGA stands 4.09; under TAGCCTAGGTCATTGGGCCAGTAGAGTACGCATC, 2.26; under TCTCGGAGGACACGAGAGGTCAGAGCTCGACATC, 3.41. For the sequence CCAGACAGGGGAAAGGTAACTCAGTCTGGTACGC, the PBM binding z-score is -0.0821. Under TAGCCTAAGTCATTCAGGGGCCAGTATAGAAAGC stands -0.0562. As for CCTTTTAGTTGACCATAAGGGCAACCGAAGCTCG, the figure is 1.28; as for ACTTACGGGCCAACGAGGTTATAGCACGCGTATA, 3.84. For the sequence GCGACTGGGTCATCAGCAGGTTACCATAACTTAA, the PBM binding z-score was 2.27. AGAATGAGGTTACCAAAGATCAGGGACACGCTTG showed a PBM binding z-score of 1.54. The sequence CCGGCTGGGGCAAAGGTTACCATACTCAGTACGA gave a PBM binding z-score of 1.58.
